Out of some 31,000 sequences screened, about 1,400 (4.5%) were called active.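 The calls were made as follows: active = median seed-adjusted z-score above 1 or below -1; inactive = the rest.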 Only a selection was taken, and actives are over-represented in it overall.

The nature of the assay: Novel Modifiers of Survival Motor Neuron (SMN) Protein: Gene Identification via Genome-wide siRNA Screen.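 Also: luminescence tracks full-length SMN protein made from the SMN2 reporter.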 The conditions noted are these: HEK293T SMN2-luciferase reporter, siRNA knockdown, 72 h; actives lie on both sides. The procedure, abridged: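 HEK293T cells stably expressing an SMN2 splicing/cDNA-luciferase reporter were reverse-transfected with a druggable-genome siRNA library and read by luminescence at 72 hours; hits defined by MAD score above 1.0 or below -1.0.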
(In general: A reporter such as luciferase makes a cellular process visible.)
In the case of GCAUAGCCCUCAACAAGAATT against IRF6, the median seed-adjusted z-score is -1.79 (active). For the sequence GAACUUCACUUAGGACAUUTT against ATP6V1G1, the median seed-adjusted z-score was 0.311 (inactive). To CCCACAUUCUUGUCCGGCATT against ADAMTS4 belongs -0.0153 (inactive); to GCAUCAACGCGGGAUUCCATT against TFAP4, -0.0515 (inactive); to GGAGUUCGUUCAGAGACCATT against MOCS2, 0.0327 (inactive). In the case of GAUCUACCCUGCUCACGAUTT against ETHE1, the median seed-adjusted z-score was 0 (inactive). For GCGUGAAUGAGGUGGAUUATT against ETNK2, the median seed-adjusted z-score was -0.74 (inactive). To GACAGUUUCCCUACAAGAATT against MAP2K7 belongs -0.772 (inactive); to AGAAAUUGGUGUUCAGAAUTT against GTF2F2, -1.14 (active); to AGAUCUCCAUGGUCAGGAUTT against ACCN4, -0.512 (inactive).

On to GCUCAAAUUGUUUUGCGUUTT against AKR1D1, for which the median seed-adjusted z-score is 0.211 (inactive). Turning to CCAACUCAUUGAUAGGGAUTT against PRPH2, the median seed-adjusted z-score is 0.0931 (inactive). For the sequence GGAGCUGAAUGAGCUGACATT against OSBPL7, the median seed-adjusted z-score was 0 (inactive). On to GACUUUCAGUUCUUACGAUTT against CCNB3, for which the median seed-adjusted z-score was 0 (inactive). As for GUAACUGCAUUCAACUUGATT against OSMR, the median seed-adjusted z-score was 0.548 (inactive). To GCAUCGACAUGUCCUGGGATT against PUF60 belongs 2.26 (active); to CAUUGGAAUUCUUUCAAUATT against APTX, -0.131 (inactive); to GUACCAGUCCAGUCCAUGATT against CDKN2D, -0.455 (inactive). To CUUCAUAUUUGACACCUAUTT against SLC25A26 belongs 0.0213 (inactive); to GCCUCUACAUCUAGUGAUATT against JMJD1C, 0.0338 (inactive); to GGACAUUCGUCAGAUUUAUTT against TEAD1, 1.31 (active). With CAUCCUGUAUAAGUACUAUTT against RNF216, the median seed-adjusted z-score was -0.246 (inactive). Consider CGGUAUGCCUGUGACGACATT against FCER2, for which the median seed-adjusted z-score was -1.75 (active). On to GGAAGAUCAUAGAAGUUGATT against SLC1A1, for which the median seed-adjusted z-score was 0.0967 (inactive). To GAAUUGGACAUUUCGGAUATT against NEK10 belongs -0.0464 (inactive); to CCCUUAGACUCUAAGCCCATT against HSD17B14, 0.386 (inactive); to GUACCUGCGGGAUUACUCATT against CCT7, -0.246 (inactive).

CCCUUCUUGUUUACAUGAATT against SLC25A43: the median seed-adjusted z-score is 0 (inactive).

As to GGGUGUCUAAAGGUACAUATT against FSD2, the median seed-adjusted z-score is 0.359 (inactive). In the case of GGAUUGAAGAUACUACAAATT against THOC1, the median seed-adjusted z-score is -3.04 (active).

Turning to CAGCUUACAAUACAUCAAATT against ZNF7, the median seed-adjusted z-score was 0 (inactive). For GCAGGGCAUUUAUGGGACATT against KRT79, the median seed-adjusted z-score was 0.338 (inactive). As for GGACUUACACUCUUAGGAATT against MAOB, the median seed-adjusted z-score is 0 (inactive).

With CCUUCAUCCGGAAAUUAAATT against ZIM3, the median seed-adjusted z-score is -0.02 (inactive). GGGACCGAGAGAUCAGAUATT against PPAP2C: the median seed-adjusted z-score was -1.12 (active).

Turning to GGUUAAAAGUCGGUCCCAATT against SGCG, the median seed-adjusted z-score was 0.886 (inactive). As to CCAAGCCUCUUUCCUACAATT against GPR52, the median seed-adjusted z-score is -1.17 (active).

Turning to CGAGAUCUCAAGUCUAACATT against ARAF, the median seed-adjusted z-score is 0.535 (inactive). Regarding GAAAACCGCAGAUAAAGUATT against NFRKB, the median seed-adjusted z-score was 0.787 (inactive). As to GCAUGAUGGUAUUGAGCUUTT against MS4A6A, the median seed-adjusted z-score was 0.174 (inactive). To GAAAGAAGAAUAUACUGAUTT against RBBP6 belongs -0.212 (inactive); to GCGGAAAAGCUGUAUCUAUTT against POLR3E, -0.55 (inactive); to GUGGGAGUCGGGACAUAUATT against MAFK, 1.73 (active).

Take UGCUCUACUUCUUAAGUGATT against STARD8: the median seed-adjusted z-score was -0.135 (inactive). Take CACUAUCUAUUCCACCUUUTT against HTR1A: the median seed-adjusted z-score is 0 (inactive). The result for GGAAAUCCAUCUACCGCUATT against SORL1 reads 0.357 (inactive); that for GAAUUGGAGUGAUUCGAAUTT against NETO2, -0.136 (inactive). The result for GGCUCAACAUGGACCGGAUTT against BCAT2 reads 0.0438 (inactive).

On to CCAUCACCCGUGAAGAGAATT against CRYAB, for which the median seed-adjusted z-score was 0.354 (inactive). The result for AGAUAUUUGUUAUCGCUGUTT against CNBP reads -1.14 (active); that for ACAUCAAAACACCAGCUUUTT against YBX2, 0.362 (inactive); that for CAAGAUUCUUGACCUUGAATT against PDP2, -0.0726 (inactive). To AGAGCAACAUCAACAUUAUTT against TKTL1 belongs -0.495 (inactive); to CACCUACUGUGAUGACAGATT against EPAS1, -0.166 (inactive). In the case of CAGUAGAUGUGGAAAAGGATT against PTK2B, the median seed-adjusted z-score was 1.71 (active). Take GGUUCACGGCUAAAGCAAUTT against DGCR8: the median seed-adjusted z-score was -0.266 (inactive). For CGACUCUGACACCACCAUATT against GOSR2, the median seed-adjusted z-score was -1.25 (active).

In the case of GGAAAAUCAUUGUGCUAAUTT against VN2R1P, the median seed-adjusted z-score is -0.25 (inactive).

With AGAUCAUGACUUGUGCUGATT against SEZ6L2, the median seed-adjusted z-score was -0.331 (inactive). Regarding GAUUUUGUGCGAUCCAUAATT against CBARA1, the median seed-adjusted z-score was -0.0426 (inactive). For GGGUCAUGUUUGGUUAGAATT against IMMP1L, the median seed-adjusted z-score was -0.444 (inactive). For CAGUGAUGGUUAAGAACGATT against A2M, the median seed-adjusted z-score was -1.96 (active). For the sequence GCCCAUUACUUUACCACUUTT against METTL4, the median seed-adjusted z-score was 0.244 (inactive).

With CAACAUUGGAAAAUACAGATT against LAP3, the median seed-adjusted z-score was 0.0175 (inactive).

Take UGAUGCCUGUGAUACACUATT against NEU1: the median seed-adjusted z-score was -0.425 (inactive). As for GAGUGAUUCUAGCCUCUAATT against SEC61A1, the median seed-adjusted z-score is 0.312 (inactive).

Regarding UGGACACCGUCACCAUGAATT against GPR78, the median seed-adjusted z-score is 0.607 (inactive).

Regarding GAGCGUACCAAGGAUCUAATT against HDLBP, the median seed-adjusted z-score is -1.18 (active). In the case of GCCUGGAUAACAUCACUGATT against AIM2, the median seed-adjusted z-score is 0.0646 (inactive). The result for GGCUGUCCGACUCAACAUATT against SIGLEC12 reads 0.226 (inactive); that for GCAGCUCCGAAUUCAGGAATT against TFE3, -0.0442 (inactive); that for CCAUGUAUCUGAGUGAUCATT against ERC2, 0.172 (inactive). As to GCAUCAGGUGAACAUCAAATT against TRIM16, the median seed-adjusted z-score was 0.345 (inactive). Take GCAUCUCAAUAUCAACAAUTT against LINGO2: the median seed-adjusted z-score is 0.123 (inactive). For the sequence CAUCUCGACUUAUUGGAAATT against WEE1, the median seed-adjusted z-score is -4.05 (active).

Consider CAGUGUUAGUACUCGAUAATT against EXT2, for which the median seed-adjusted z-score was -0.127 (inactive).

Turning to GGACAAUAGACUUUAGAGATT against NCALD, the median seed-adjusted z-score is 0 (inactive). In the case of CGAACUUCCUCAUCGGCAATT against PRLHR, the median seed-adjusted z-score was 0 (inactive). For GGAUCUCAUGAGGCGAAUATT against EIF5, the median seed-adjusted z-score was 0.362 (inactive). In the case of GCACUCGAGUAAUUAGCAATT against DOCK10, the median seed-adjusted z-score was -0.201 (inactive).

On to CCACUAAACUGCGAGAGAATT against CEBPD, for which the median seed-adjusted z-score was -0.101 (inactive). Take GCCUUGUCGAAUUCUGUCATT against FOXO3: the median seed-adjusted z-score was -0.712 (inactive). To GCAUCACCCAAGUAGUUAUTT against SFXN2 belongs 0.365 (inactive); to AGAAGACCCGUAGACUGAATT against NEUROG2, -0.366 (inactive); to GGACUUGCUCGGCUCUAUATT against CRKRS, -1.16 (active). On to GAACAUCGCAUAAUCCUGATT against ORC1L, for which the median seed-adjusted z-score was -0.536 (inactive). To GCCUCACCGUCUAUGUACATT against CD200 belongs -0.0135 (inactive); to GGGCAAUGAUAGAAAGAAUTT against STK35, 0.519 (inactive). To GCUACGAUCACAUUACGAATT against JARID1D belongs 0.293 (inactive); to GAACGAAAGGUCCUCAGUATT against SPATA21, -1.03 (active); to GCUCGGCAUCUGUUGGUUATT against SIRT3, -0.341 (inactive). Turning to AGAGAAUCUCGAGGAUAUATT against ZNF74, the median seed-adjusted z-score was 1.17 (active). For GGGUUACAGCUAAAAUUGUTT against OC90, the median seed-adjusted z-score is 0.216 (inactive).

Take GCUCUCAUAUCAUUCCAUUTT against PPIL5: the median seed-adjusted z-score is 0 (inactive). For UGCACAUCAAGUAUCCUAATT against SLC30A10, the median seed-adjusted z-score is 0.523 (inactive). Consider GAAGUUCGGUCGAACCACATT against CST5, for which the median seed-adjusted z-score is 0.466 (inactive). On to GCCUUACCUGGAGAACUGATT against VPS26A, for which the median seed-adjusted z-score is -1.55 (active). The result for GGAGACUAGUGGUGGGAUATT against CCL16 reads -0.308 (inactive); that for CUGACAGUGUGGAUCGAUATT against COL12A1, 0.00422 (inactive); that for GAUAUUUGCCUAUGCCUUUTT against ZMYND19, 0.369 (inactive).

CUCCCUCGGUUAUAAAGAUTT against SLC4A5: the median seed-adjusted z-score is 1.3 (active). To GCAUCGUUUCUAUGAACUUTT against KCNB2 belongs 1.22 (active); to GAAUCCUCAAUGUGGAUGATT against HPCA, 0.12 (inactive); to GUUUUGACCCUAUAGUUUATT against P2RY5, 0.0278 (inactive). As for GGGAAUAUCUCUUCCGACATT against ACTL7A, the median seed-adjusted z-score was 1.1 (active). GAUAAAAACAGUCCUUUCUTT against FXYD3: the median seed-adjusted z-score is 0.254 (inactive). The result for GACAAUAUCCUACCCAUUUTT against SLC25A16 reads 0.0479 (inactive); that for CCUCUAACAUUGGUUCCAATT against XPNPEP1, -1.5 (active); that for CCAAAUUCCGCUCUCAUGATT against SFRS9, -0.144 (inactive).

These data come from PubChem BioAssay AID1347426 (Functional Genomics Laboratory (NCATS/FGL), 2020).
